We go through seven compounds from PubChem BioAssay (NCATS).

Structures are written as SMILES. Several values for one entry are separate records, joined by “and”; a condition that tells them apart may be missing. Identical values can stand only once. Inconclusive results are not listed. Activity calls are given as the source filed them. Unless noted, calls come from the whole dose curve.

Test [1] addresses Androgen receptor (Homo sapiens) (UniProt P10275). The experiment in a line: qHTS assay for small molecule agonists of androgen receptor signaling (AID 588515; active = well fitted curve in the direction sought with a large enough effect in the signal ratio, with a control signal flat; the % refers to the signal ratio; note: % is set by controls: 0 for no effect and ±100 for the full control effect). Particulars: AR-UAS-bla HEK293, beta-lactamase ratio, agonist 16 h; stronger effect = higher value. In outline: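 Stimulation of an AR-responsive β-lactamase reporter in GripTite HEK293 cells was measured after 16 h compound exposure at 37 °C, via CCF4 fluorescence after 2 h RT. EC50 from Hill fits, normalized to R1881 at 30 nM.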

For test [2] the target is unchanged. The test can be described thus: qHTS assay for small molecule antagonists of androgen receptor signaling (AID 588516; active = well fitted curve in the direction sought with a large enough effect in the signal ratio, with a control signal flat, not every such curve was filed as active; the % refers to the signal ratio; note: % is set by controls: 0 for no effect and ±100 for the full control effect). Conditions: AR-UAS-bla HEK293, beta-lactamase ratio, antagonist mode, 16 h; series mostly up to 76.8 µM. In short, it runs like this: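 AR-UAS-bla GripTite HEK 293 cells (2000/well) treated with compound titrations plus 10 nM R1881 for 16 h at 37C. Beta-lactamase read by CCF4 FRET (460/530 nm); IC50 from Hill fits, normalized to R1881 and DMSO control wells.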
For orientation: In qHTS, concentration-response curves come from the screen itself.

The target of test [3] is Bile acid receptor (Homo sapiens) (UniProt Q96RI1). The experiment in a line: qHTS assay for small molecule antagonists of farnesoid X receptor signaling (AID 588526). Note: % is set by controls: 0 for no effect and ±100 for the full control effect. Conditions: HEK293T FXR-UAS-bla, beta-lactamase ratio, antagonist mode; series mostly up to 76.7 µM. In outline:
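Antagonist mode: titrated compounds tested against chenodeoxycholic acid stimulation (normalized to 50 uM CDCA and DMSO) in GeneBLAzer HEK293T cells for 16 h. Beta-lactamase read by CCF4 fluorescence; IC50 from Hill fits.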

For test [4] the target is unchanged. The experiment in a line: qHTS assay for small molecule agonists of farnesoid X receptor signaling (AID 588527).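 Note: 0% = vehicle basal and 100% = reference agonist.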 Conditions: HEK293T FXR-UAS-bla, beta-lactamase ratio, 16 h; activation: stronger effect = higher value. In short, it runs like this: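 FXR-UAS-bla HEK293T cells (10% dialyzed FBS) preincubated 5-7 h at 37 C, then compounds at up to 92 uM for 16 h at 37 C. CCF4 beta-lactamase read-out after 2 h RT. Normalized to chenodeoxycholic acid (100 uM) and DMSO; Hill fit gave EC50 and efficacy.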

Test [5] has as its target Glucocorticoid receptor (Homo sapiens) (UniProt P04150). The experiment in a line: qHTS assay for small molecule agonists of glucocorticoid receptor signaling (AID 588532; active = well fitted curve in the direction sought with a large enough effect in the signal ratio, with a control signal flat; the % refers to the signal ratio;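 note: 100% = dexamethasone at 0.1 µM and 0% = DMSO only wells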). Particulars: HeLa MMTV-bla, beta-lactamase ratio, agonist, 18 h; activation: stronger effect = higher value, percent of dexamethasone control, DMSO zero. In short, it runs like this: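 MMTV-bla HeLa beta-lactamase reporter cells in 1% charcoal/dextran FBS medium, compounds up to 92 uM for 18 h at 37 C, CCF4 readout; normalized to 0.1 uM dexamethasone (100%), EC50 and efficacy from Hill fits.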

Test [6] can be described thus: qHTS assay for small molecule antagonists of peroxisome proliferator-activated receptor delta signaling (AID 588535; active = well fitted inhibition curve with a large enough effect in the signal ratio, with a control signal flat, not every such curve was filed as active; the % refers to the signal ratio;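 for max response: cells co-treated with a PPAR-delta agonist as stimulator during compound exposure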). Conditions: HEK293T PPARd-UAS-bla, beta-lactamase FRET ratio, 18 h; 460 nm channel. In short, it runs like this: (§1)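 Fluorescence from CCF4-loaded GeneBLAzer PPAR-delta-UAS-bla HEK293T cells (2 hrs RT loading) quantified reporter inhibition after an 18 hr, 37 C compound exposure across a titration.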

Test [7] deals with Peroxisome proliferator-activated receptor delta (Homo sapiens) (UniProt Q03181). The test is described as above. Particulars: HEK293T PPARd-UAS-bla, beta-lactamase FRET ratio, 18 h; series mostly up to 76.7 µM. In short, it runs like this:
as §1

The target of test [8] is Vitamin D3 receptor (Homo sapiens) (UniProt P11473). The test can be described thus: qHTS assay for small molecule agonists of vitamin D receptor signaling (AID 588543).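 Note: 0% = DMSO basal and 100% = reference agonist control.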 Conditions: HEK293T VDR-UAS-bla, beta-lactamase ratio, 16 h; series mostly up to 76.8 µM. In short, it runs like this: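 VDR-UAS-bla HEK293T cells, 2000/well, 2% charcoal-stripped FBS; compound titration 16 h at 37 C; CCF4 beta-lactamase ratio read. Normalized to 50 nM 1-alpha,25-dihydroxyvitamin D3 (100%) and DMSO; Hill fit gives EC50, efficacy.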

Test [9] is described as follows: qHTS assay for small molecule agonists of the antioxidant response element (ARE) signaling pathway (AID 651741; active = well fitted activation curve with a large enough effect in the signal ratio; the % refers to the signal ratio; note: potency is the fitted concentration of half-maximal effect; for activation: % of control where 0% means no effect). Particulars: HepG2 ARE-bla reporter, beta-lactamase FRET ratio, 16 h; series mostly up to 96 µM. In short, it runs like this:
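Stably integrated ARE-beta-lactamase reporter HepG2 cells; 16 h compound incubation, 37 C; LiveBLAzer FRET substrate 2 h at room temperature; fluorescence intensity.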

Test [10] can be described thus: qHTS assay for small molecule activators of the nuclear factor-kappa B (NF-kB) signaling pathway (AID 651749; active = well fitted activation curve with a large enough effect in the signal ratio; the % refers to the signal ratio; note: % of control where 0% means no effect). Particulars: NF-kB-bla ME-180 cells, beta-lactamase FRET ratio, 16 h; activation: stronger effect = higher value. In short, it runs like this: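 In this qHTS format, compounds acting as activators increase NF-kB-driven beta-lactamase in ME-180 cells, measured as disrupted FRET after 16 hr exposure at 37C and 5% CO2.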

The target of test [11] is Nuclear receptor subfamily 1 group I member 2 (Rattus norvegicus) (UniProt Q9R1A7). The test can be described thus: qHTS assay for small molecule activators of the rat pregnane X receptor (rPXR) signaling pathway (AID 651751; call rule not given here; note: 0% is about no effect). Conditions: rPXR reporter cells, luciferase (One-Glo), 24 h.
A short description of test [12]: qHTS assay for small molecule activators of the human pregnane X receptor (PXR) signaling pathway (AID 720659; call rule not given here; note: 0% is about no effect). Conditions: DPX-2 HepG2 CYP3A4-luciferase, 24 h; series mostly up to 92.3 µM.

Sequence of Bile acid receptor (Homo sapiens) (Q96RI1 whole entry, looked up): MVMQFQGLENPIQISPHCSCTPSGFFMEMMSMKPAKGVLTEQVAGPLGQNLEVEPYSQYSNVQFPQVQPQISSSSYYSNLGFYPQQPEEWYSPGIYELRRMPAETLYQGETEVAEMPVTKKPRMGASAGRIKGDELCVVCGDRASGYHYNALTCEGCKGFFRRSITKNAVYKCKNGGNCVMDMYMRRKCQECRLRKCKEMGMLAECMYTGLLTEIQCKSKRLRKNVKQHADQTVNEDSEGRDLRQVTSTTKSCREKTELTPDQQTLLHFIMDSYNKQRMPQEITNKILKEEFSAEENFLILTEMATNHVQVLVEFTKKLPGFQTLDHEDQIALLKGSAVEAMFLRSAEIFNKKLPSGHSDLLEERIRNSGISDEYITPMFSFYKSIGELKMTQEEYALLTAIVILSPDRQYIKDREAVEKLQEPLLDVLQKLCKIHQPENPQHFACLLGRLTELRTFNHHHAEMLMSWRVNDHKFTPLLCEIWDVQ
Sequence of Nuclear receptor subfamily 1 group I member 2 (Rattus norvegicus) (Q9R1A7 whole entry, looked up): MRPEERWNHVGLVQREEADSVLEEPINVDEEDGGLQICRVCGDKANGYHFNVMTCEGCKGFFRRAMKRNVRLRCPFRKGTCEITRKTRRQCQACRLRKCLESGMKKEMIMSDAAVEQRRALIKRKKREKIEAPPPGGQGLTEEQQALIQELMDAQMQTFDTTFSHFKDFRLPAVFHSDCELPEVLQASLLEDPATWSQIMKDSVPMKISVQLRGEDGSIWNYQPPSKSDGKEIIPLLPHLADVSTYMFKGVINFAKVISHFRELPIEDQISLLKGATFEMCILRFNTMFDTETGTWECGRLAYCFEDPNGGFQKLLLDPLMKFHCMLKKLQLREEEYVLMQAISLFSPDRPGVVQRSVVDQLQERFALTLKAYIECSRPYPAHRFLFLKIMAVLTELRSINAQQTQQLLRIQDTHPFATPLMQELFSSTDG
Sequence of Androgen receptor (Homo sapiens) (P10275 whole entry, looked up): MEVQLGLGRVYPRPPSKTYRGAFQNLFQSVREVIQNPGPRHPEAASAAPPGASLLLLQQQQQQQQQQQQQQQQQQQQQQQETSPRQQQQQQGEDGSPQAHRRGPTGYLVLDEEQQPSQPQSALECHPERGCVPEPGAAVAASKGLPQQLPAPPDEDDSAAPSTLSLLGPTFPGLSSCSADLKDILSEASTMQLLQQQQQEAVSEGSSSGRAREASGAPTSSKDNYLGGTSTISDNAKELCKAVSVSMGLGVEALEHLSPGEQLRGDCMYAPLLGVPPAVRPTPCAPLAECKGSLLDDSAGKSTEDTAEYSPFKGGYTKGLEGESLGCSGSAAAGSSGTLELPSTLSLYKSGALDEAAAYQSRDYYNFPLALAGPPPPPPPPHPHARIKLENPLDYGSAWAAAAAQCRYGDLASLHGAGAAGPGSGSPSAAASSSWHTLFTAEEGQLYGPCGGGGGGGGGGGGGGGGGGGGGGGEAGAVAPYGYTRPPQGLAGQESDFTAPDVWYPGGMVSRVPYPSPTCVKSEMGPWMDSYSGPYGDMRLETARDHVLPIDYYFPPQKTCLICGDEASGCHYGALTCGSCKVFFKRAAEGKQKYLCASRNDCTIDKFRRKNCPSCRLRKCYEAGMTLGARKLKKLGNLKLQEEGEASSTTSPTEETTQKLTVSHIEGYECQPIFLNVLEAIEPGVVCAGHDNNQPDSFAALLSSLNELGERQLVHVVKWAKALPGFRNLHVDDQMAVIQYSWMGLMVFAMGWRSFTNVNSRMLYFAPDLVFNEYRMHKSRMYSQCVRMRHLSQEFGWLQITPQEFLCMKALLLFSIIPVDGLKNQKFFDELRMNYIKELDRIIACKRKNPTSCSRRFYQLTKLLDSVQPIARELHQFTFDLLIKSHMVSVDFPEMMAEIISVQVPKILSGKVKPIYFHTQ
Sequence of Glucocorticoid receptor (Homo sapiens) (P04150 whole entry, looked up): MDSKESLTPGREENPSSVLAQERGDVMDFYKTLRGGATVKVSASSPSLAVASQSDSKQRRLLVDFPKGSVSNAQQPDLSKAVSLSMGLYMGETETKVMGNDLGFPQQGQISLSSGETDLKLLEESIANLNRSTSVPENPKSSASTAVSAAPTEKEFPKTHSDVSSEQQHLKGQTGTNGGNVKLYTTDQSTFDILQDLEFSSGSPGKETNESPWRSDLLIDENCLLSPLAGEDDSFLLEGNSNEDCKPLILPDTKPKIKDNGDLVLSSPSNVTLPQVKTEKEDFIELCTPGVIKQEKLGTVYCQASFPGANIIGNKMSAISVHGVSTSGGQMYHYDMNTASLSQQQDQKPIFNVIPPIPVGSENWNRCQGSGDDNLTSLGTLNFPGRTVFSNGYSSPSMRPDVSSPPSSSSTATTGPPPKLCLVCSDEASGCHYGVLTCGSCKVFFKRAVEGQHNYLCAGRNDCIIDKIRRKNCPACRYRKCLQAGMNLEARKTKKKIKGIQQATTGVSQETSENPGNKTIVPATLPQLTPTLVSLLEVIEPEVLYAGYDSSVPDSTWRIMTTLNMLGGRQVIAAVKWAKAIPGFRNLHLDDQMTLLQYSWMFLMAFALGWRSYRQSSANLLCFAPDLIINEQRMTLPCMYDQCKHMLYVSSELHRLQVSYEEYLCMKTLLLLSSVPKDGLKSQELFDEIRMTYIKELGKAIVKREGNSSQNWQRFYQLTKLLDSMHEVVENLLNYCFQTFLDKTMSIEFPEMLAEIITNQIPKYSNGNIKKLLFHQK
Sequence of Peroxisome proliferator-activated receptor delta (Homo sapiens) (Q03181 whole entry, looked up): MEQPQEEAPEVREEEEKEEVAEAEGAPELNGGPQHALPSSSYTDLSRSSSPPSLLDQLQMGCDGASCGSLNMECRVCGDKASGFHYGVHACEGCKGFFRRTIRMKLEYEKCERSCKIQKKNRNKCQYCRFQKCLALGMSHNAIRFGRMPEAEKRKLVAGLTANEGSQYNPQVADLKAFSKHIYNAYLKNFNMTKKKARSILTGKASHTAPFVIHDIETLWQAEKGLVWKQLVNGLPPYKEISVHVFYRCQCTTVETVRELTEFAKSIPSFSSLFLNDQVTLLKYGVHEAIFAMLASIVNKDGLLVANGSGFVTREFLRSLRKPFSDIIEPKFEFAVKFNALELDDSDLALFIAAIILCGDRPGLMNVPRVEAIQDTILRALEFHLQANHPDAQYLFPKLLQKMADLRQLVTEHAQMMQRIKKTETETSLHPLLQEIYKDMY
Sequence of Vitamin D3 receptor (Homo sapiens) (P11473 whole entry, looked up): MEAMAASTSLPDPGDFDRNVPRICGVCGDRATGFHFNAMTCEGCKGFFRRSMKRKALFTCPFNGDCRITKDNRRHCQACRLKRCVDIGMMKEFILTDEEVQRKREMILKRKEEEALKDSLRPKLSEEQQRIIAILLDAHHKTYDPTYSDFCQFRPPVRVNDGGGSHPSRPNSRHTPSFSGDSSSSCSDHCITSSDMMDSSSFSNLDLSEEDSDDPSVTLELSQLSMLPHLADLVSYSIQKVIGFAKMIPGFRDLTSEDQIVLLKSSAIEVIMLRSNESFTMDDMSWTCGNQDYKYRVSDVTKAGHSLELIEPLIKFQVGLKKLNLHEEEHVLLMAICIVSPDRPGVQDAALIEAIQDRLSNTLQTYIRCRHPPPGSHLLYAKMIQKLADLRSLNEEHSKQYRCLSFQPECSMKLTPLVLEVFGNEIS

Consider `CCOP(=O)(SC(C)CC)SC(C)CC` (stereo unspecified), for which the activation is 7.1% (inactive) in test [1], -3.29% (inactive) in test [4], -2.32% (inactive) in test [5] and -1.37% (inactive) in [10]. Also, the Potency entry in test [2], in test [3], in test [7] and in test [9] was “inactive” each time. Besides, the max response in [6] is -10.9%; in [11], 4.1% (inactive). For the same compound, the result in test [8] and in test [12] was inactive.
With `FC(F)(F)c1ccc(OCCCOc2c(Cl)cc(OCC=C(Cl)Cl)cc2Cl)nc1`, the activation in [1] is -16.8% (inactive); in test [4], -2.38% (inactive); in [5], 9.84% (inactive); in test [10], 0.158% (inactive). The Potency entry in [2], in [3] and in [7] was “inactive” in each case. For the same compound, the max response in test [6] is -4.25%; in test [11], 1.93% (inactive). The outcome in test [8] and in test [12] was inactive.
As to `Cc1cc(Cl)ccc1OCC(=O)O`, the activation was -0.462% (inactive) and -10.2% (inactive) in test [1]; -2.21% (inactive) and 11.1% (inactive) in [5]. Moreover, in [2], the Potency result was “inactive”. In addition, the outcome in test [8] and in [12] was inactive. Also, in test [11], the max response was -1.6% (inactive) and -6.7% (inactive).
With `c1cc2c3c(cccc3c1)CC2`, the activation in test [1] was 5.35% (inactive). Further, the Potency entry in test [2], in test [7] and in [9] was “inactive” each time. Moreover, the max response was -25.4% in test [6] and 0.0529% (inactive) in test [11]. In addition, the call in test [12] was inactive.
With `CCCC1COC(Cn2cncn2)(c2ccc(Cl)cc2Cl)O1` (stereo unspecified), the activation in test [1] was -7.53% (inactive) and -11.8% (inactive); in test [4], 0.69% (inactive); in [5] it was 4.96% (inactive) and -1.29% (inactive); in test [10], -0.905% (inactive) and -2.64% (inactive). In addition, the Potency entry in test [2], in [3] and in [7] was “inactive” in each case. Also, the max response in test [6] is 10.7%. Moreover, the result in test [8] was inactive. Further, in test [9], the Potency was 54.5 µM (active) and 61.1 µM (active).
Take `O=S1OC[C@@H]2[C@H](CO1)[C@@]1(Cl)C(Cl)=C(Cl)[C@]2(Cl)C1(Cl)Cl` (stereo partly specified): the activation in test [1] was -8.15% (inactive) and -7.22% (inactive); in [4], 1.84% (inactive) and 4.33% (inactive); in test [5] it was -18.2% (inactive) and -5.58% (inactive); in test [10], 0.712% (inactive) and 0.812% (inactive). Besides, the Potency entry in [2] is “inactive”. In addition, in test [8], the outcome was inactive. Also, the Potency in test [9] is 24.3 µM (active).
`CC(C)(C)N(NC(=O)c1ccc(Cl)cc1)C(=O)c1ccccc1`: the results for the activation in [1], in test [4] and in test [5] were 4.02% (inactive), 5.56% (inactive) and -0.985% (inactive), respectively. Also, the Potency entry in test [2], in test [3], in test [7] and in [9] was “inactive” in each case. Further, the max response in test [6] was -27.8%.
